Counter-ions that a name gives are not always drawn. ± gives the standard deviation of the averaged measurements.
The compounds below were run on E. coli TESEC Mtb Alr (assay: growth (OD600 after 10 h); higher = more growth (less inhibition)). Settings: arabinose 100000 nM; compound 0.1 mM; raw OD600 reference: median of DMSO wells 0.201, cell-free background 0.041.
Procedure: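 TESEC Mtb Alr E. coli, or the Alr+ wild-type control, in 384-well plates with Prestwick library compounds at 0.1 mM and 1% DMSO, across arabinose induction levels of 1E3 to 1E7 nM. Growth is read as OD600 after 10 h at 37 °C in triplicate biological replicates.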
Compound `COc1ccc([C@@H]2Sc3ccccc3N(CCN(C)C)C(=O)[C@@H]2OC(C)=O)cc1` [Diltiazem hydrochloride] has a growth of 0.175 ± 0.0049.
`CC(=O)N[C@@H](CC(=O)N[C@@H](CCC(=O)O)C(=O)O)C(=O)O` [Spaglumic acid] showed a growth of 0.197 ± 0.0095.
`Cc1ccnc(NS(=O)(=O)c2ccc(N)cc2)n1` [Sulfamerazine] showed a growth of 0.211 ± 0.0032.
With `N=c1nc(N2CCCCC2)cc(N)n1O` [Minoxidil] the growth was 0.225 ± 0.0082.
With `COc1ccc2c(c1)c(CC(=O)O)c(C)n2C(=O)c1ccc(Cl)cc1` [Indomethacin] the growth was 0.124 ± 0.0036.
`CN1CC2c3ccccc3Oc3ccc(Cl)cc3C2C1` (centres undefined) [Asenapine maleate] showed a growth of 0.18 ± 0.004.

Same assay, conditions: arabinose 1000000 nM; compound 0.1 mM; raw OD600 reference: median of DMSO wells 0.193, cell-free background 0.041
`CN1CCCC(n2nc(Cc3ccc(Cl)cc3)c3ccccc3c2=O)CC1` (centres undefined) [Azelastine HCl] gave a growth of 0.105 ± 0.0015.
Compound `COC(=O)Nc1nc2ccc(SC(C)C)cc2[nH]1` [Methiazole] has a growth of 0.219 ± 0.0056.
In the case of `CCCCNC(=O)NS(=O)(=O)c1ccc(C)cc1` [Tolbutamide], the growth is reported as 0.16 ± 0.006.
`CS(=O)(=O)OCCCCOS(C)(=O)=O` [Busulfan] was tested, and the growth was 0.184 ± 0.0057.
For `Fc1ccc([C@@H]2CCNC[C@H]2COc2ccc3c(c2)OCO3)cc1` [Paroxetine Hydrochloride], the growth was 0.05573 ± 0.00035.
`CC1(C)O[C@@H]2C[C@H]3[C@@H]4C[C@H](F)C5=CC(=O)C=C[C@]5(C)[C@H]4[C@@H](O)C[C@]3(C)[C@]2(C(=O)CO)O1` [Flunisolide] showed a growth of 0.159 ± 0.0049.
For `CNCCc1ccccn1` [Betahistine mesylate], the growth was 0.182 ± 0.0047.
`CC(C(=O)O)c1ccc(C(=O)c2cccs2)cc1` (centres undefined) [Suprofen] showed a growth of 0.214 ± 0.0056.

Reference: the supplement of paper PMC9262897, “Low-cost anti-mycobacterial drug discovery using engineered E. coli” (Nature Communications, 2022)
